Screening data: PubChem BioAssay, Emory University Molecular Libraries Screening Center
A selection: hits, their analogues and other compounds. The true share with any hit is near 3.7%.
ERb SRC1 inh – inhibitors of ERβ-SRC1 coactivator interaction, primary screen, biochemical, TR-FRET, ERβ LBD, SRC-1 peptide | Estrogen receptor beta (Homo sapiens), Q92731 | TR-FRET ER-beta LBD / SRC1-Cy5 peptide binding; receptor agonist-loaded with 1 µM estradiol | inhibition, % at 25.6 µM | 86,000 compounds, 1.3% hits;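 active = compounds whose percent inhibition of the receptor-coactivator binding signal exceeds about 50% in the single-dose screen, limit read from the data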;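 note: 0% = receptor plus peptide wells without compound and 100% = peptide-only wells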
ERa SRC1 inh – ERα–SRC-1 coactivator interaction inhibitors, primary screen, biochemical, TR-FRET, ERα LBD, estradiol-bound; Estrogen receptor (Homo sapiens), P03372; TR-FRET ER-alpha LBD / SRC-1 peptide; inhibition, % at 25.6 µM; 86,000 compounds, 1.7% hits; AID 629, 2007; in the data active = inhibition above about 50%;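 note: 0% = receptor plus peptide control and 100% = peptide only without receptor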
Target sequence (P03372 whole entry, looked up, the tested form may be a part): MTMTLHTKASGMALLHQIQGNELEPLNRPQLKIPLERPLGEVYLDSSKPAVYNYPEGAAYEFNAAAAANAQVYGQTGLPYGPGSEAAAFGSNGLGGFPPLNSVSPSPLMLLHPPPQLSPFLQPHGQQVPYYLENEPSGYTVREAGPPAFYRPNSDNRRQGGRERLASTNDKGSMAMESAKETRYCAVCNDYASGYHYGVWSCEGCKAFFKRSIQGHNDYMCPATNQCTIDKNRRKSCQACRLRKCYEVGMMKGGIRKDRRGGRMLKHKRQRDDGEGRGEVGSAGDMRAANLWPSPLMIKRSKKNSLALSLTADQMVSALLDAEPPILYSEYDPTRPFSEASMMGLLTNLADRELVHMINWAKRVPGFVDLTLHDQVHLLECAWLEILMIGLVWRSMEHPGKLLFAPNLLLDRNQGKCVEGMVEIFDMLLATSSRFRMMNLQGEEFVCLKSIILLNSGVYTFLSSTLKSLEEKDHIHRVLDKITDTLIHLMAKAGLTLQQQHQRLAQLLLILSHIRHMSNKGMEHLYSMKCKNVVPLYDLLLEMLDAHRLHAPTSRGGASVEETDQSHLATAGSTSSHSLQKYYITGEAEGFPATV
Smad3 FoxH1 inh – Smad3/FoxH1 peptide binding inhibitors, primary screen, biochemical, TR-FRET | inhibition, % at 25 µM | TR-FRET Smad3/Dy647-FoxH1 peptide binding, europium anti-His | 88,000 compounds, 0.29% hits;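 active = compounds that reduce the energy-transfer binding signal between the protein and its labelled peptide by more than half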;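 note: 0% = Smad3 plus labelled peptide maximal FRET and 100% = peptide-only background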
ERa SRC1 pot – enhancers of ERα–SRC-1 coactivator binding, primary screen, biochemical, TR-FRET, ERα LBD, low estradiol | coactivator binding (% of control), % at 25.6 µM | 86,000 compounds, 1.3% hits | Estrogen receptor (Homo sapiens), P03372 | AID 639, 2007 | TR-FRET ERalpha-LBD/SRC-Cy5 coactivator binding, 2 h; 100 = basal binding, no effect; in the data active = activity above about 200%;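 note: binding measured in presence of low estradiol as agonist stimulus; 0% = peptide alone without receptor and 100% = receptor with peptide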
* = called active by the depositor; x = no result shown; [ ] = remark or other dose.

SMILES	ERb SRC1 inh	ERa SRC1 inh	Smad3 FoxH1 inh	ERa SRC1 pot
O=C(O)/C=C/c1ccc[c]([Sb](=[O])([OH])[OH])c1	x	x	90.3*	x
COc1cc2cc(c1Cl)N(C)C(=O)C[C@H](OC(=O)C(C)C)[C@]1(C)O[C@H]1[C@@H](C)[C@H]1C[C@](O)(NC(=O)O1)[C@@H](OC)/C=C\C=C(\C)C2	x	x	4.0	x
O=C1NC(=O)C(=Cc2cn(CCOc3ccc4c(c3)OCO4)c3ccccc23)C(=O)N1	59.8*[fluorescence artefact?]	84.1*[fluorescence artefact?]	8.5	130.9
CC1(C)[C@@H]2CC[C@@]1(C)CN(CCC[N+](C)(C)C)C2	x	x	30.3	x
Nc1nc2c(c(=S)[nH]1)[n]([Hg][c]1cc([N+](=O)[O-])ccc1O)c[n+]2[C@H]1O[C@H](CO)[C@@H](O)[C@@H]1O	x	x	45.6	x
CN1C[C@@H](C(=O)N[C@@]2(C)O[C@@]3(O)[C@H]4CCCN4C(=O)[C@@H](Cc4ccccc4)N3C2=O)C=C2c3cccc4[nH]cc(c34)C[C@@H]21	x	x	19.9	x
Nc1ccccc1N=Cc1c(O)n(CCC2=CCCCC2)c(=O)[nH]c1=O	30.4	57.0*	1.1	140.2
COc1cc2c(cc1OC)[C@]13CCN4CC5=CCO[C@@H](CC(=O)O)[C@H]([C@H]5C[C@H]41)[C@@H]3N2	x	x	88.1*	x
C[C@H](CC(C#N)(c1ccccc1)c1ccccc1)N1CCCCC1	x	x	-10.8	x
C[C@H]1CCC[C@@H](O)CCC/C=C/c2cc(O)cc(O)c2C(=O)O1	6.5	2.6	0.5	466.0*
CC(C)C(=O)CP(=O)(O)O	x	x	-3.3	x
COC(=O)c1c(C)ccc2c(O)c3c(cc12)C(=O)c1c2c(cc(O)c1C3=O)[C@@]1(C)O[C@@](C)(O2)[C@@H](O)[C@H](N(C)C)[C@H]1O	x	x	94.4*	x
CN(C)CCCNc1c2c(nc3ccc(Cl)cc13)CCCC2	x	x	-1.4	x
c1ccc2c(c1)Sc1ccccc1N2C[C@H]1CN2CCC1CC2	x	x	77.4*	x
COc1cc(/C=C2\C(=O)NC(=O)N(c3ccccc3)C2=O)cc(OC)c1O	-4.3	-2.8	4.4	97.4
Nc1ccnn1C1CCNCC1	95.5*[fluorescence artefact?]	96.1*[fluorescence artefact?]	18.6	42.7
O=C1N[C@]2(CN3CCC2CC3)C(=O)N1CN(Cc1ccccc1)c1ccccc1	x	x	-3.9	x
COc1cccc2c1C(=O)c1c(O)c3c(c(O)c1C2=O)C[C@](O)(/C(C)=N/O)C[C@@H]3O[C@@H]1C[C@H](N)[C@@H](O)[C@H](C)O1	x	x	12.5	x
CCOC(=O)[C@@H]1[C@H]2c3ccccc3-c3ccccc3[C@@H]2C[C@H]1O	x	x	17.5	x
CCn1ncc(/C=C2/CC3C4CC=C5CC(O)CCC5(C)C4CCC3(C)C2=O)c1C (stereo not given)	7.2	-32.1	-421.3	541.8*[fluorescence artefact?]
O=[As](O)(O)c1ccc(Cc2ccc([As](=O)(O)O)cc2)cc1	x	x	79.2*	x
CC(C)(O)/C=C/C(=O)[C@](C)(O)[C@H]1[C@H](O)C[C@@]2(C)[C@@H]3CC=C4[C@H](C=C(O)C(=O)C4(C)C)[C@@]3(C)C(=O)C[C@]12C	x	x	-5.0	x
C[C@H]1CC[C@]2(NC1)O[C@H]1C[C@H]3[C@H]4CC=C5C[C@@H](O)CC[C@]5(C)[C@@H]4CC[C@]3(C)[C@H]1[C@@H]2C	x	x	11.0	x
N#Cc1c(/N=C/c2c(O)n(Cc3ccco3)c(=O)[nH]c2=O)sc2c1CCCC2	74.8*	45.4	23.2	85.5
O=c1[nH]c(=O)n(Cc2ccco2)c(O)c1C=NCc1cccs1	21.8	8.6	-4.4	88.3
SMILES	ERb SRC1 inh	ERa SRC1 inh	Smad3 FoxH1 inh	ERa SRC1 pot
O=C(O)c1cccc([As]=[As]c2cccc(C(=O)O)c2)c1 (stereo not given)	x	x	54.7*	x
CC1=NN(c2ccc(S(=O)(=O)O)cc2C)C(=[OH+])[C@@H]1N=Nc1cc(S(=O)(=O)O)ccc1C(=O)O.O.[Cr]	x	x	11.5	x
C[C@@H]1CC[C@@H]2N(C1)C[C@@H]1[C@](O)([C@H](O)C[C@]3(O)[C@H]4CC[C@@H]5[C@]6(O)O[C@@]4(C[C@@]13O)[C@@]5(C)CC[C@H]6O)[C@@]2(C)O	x	x	1.1	x
C[C@]12CC[C@H](O[C@@H]3O[C@H](CO)[C@@H](O)[C@H](O)[C@H]3O)C[C@@H]1CC[C@@H]1[C@@H]2CC[C@]2(C)[C@@H](C3=CCOC3=O)CC[C@@]12O	x	x	56.1*	x
COc1cc2c(cc1OC)[C@]13CC[N@+]4(C)CC5=CCO[C@@H]6CC(=O)N2[C@@H]1[C@@H]6[C@@H]5C[C@]34O	x	x	93.0*	x
O=c1[nH]c(=O)n(CCC2=CCCCC2)c(O)c1C=Nc1cccc(F)c1	9.8	19.9	14.9	254.3*
C[C@]12CCC(=O)C=C1C[C@H](O)[C@@H]1[C@@H]2CC[C@@]2(C)[C@H]1CC[C@]2(C)O	x	x	37.6	x
Cc1ccc(S(=O)(=O)Cc2ccc(C(=O)N3CCC4(CC3)OCCO4)o2)cc1	55.8*	50.8*	-3.2	49.3
N[C@H](Cc1ccc2oc3cc(=O)c4ccccc4c-3nc2c1)C(=O)O	x	x	13.1	x
Cc1cc(/C=C2/C(=O)NC(=O)N(c3ccccc3)C2=O)c(C)n1-c1ccc(F)cc1	42.6	51.6*	-5.9	109.7
FC(F)(F)c1nc2ccc(SSc3ccc4nc(C(F)(F)F)[nH]c4c3)cc2[nH]1	x	x	6.0	x
CC1(C)CC(=O)C(C2(O)C(=O)NC(=O)NC2=O)=C(O)C1	-6.0	-8.4	65.3*[fluorescence artefact?]	121.1
O=C(O)C[C@@H]1OCC=C2CN3CC[C@]45c6ccccc6N[C@H]4[C@H]1[C@H]2C[C@H]35	x	x	-13.7	x
Cc1nc2c(=O)n(C)c(=O)nc-2n(C)n1	-7.9	-7.7	80.5*	108.3
COC(=O)[C@@H]1c2cc3c(c(O)c2[C@@H](O)C[C@]1(C)O)C(=O)c1c(O)cc2c(c1C3=O)O[C@H]1O[C@]2(C)[C@@H](O)[C@H](N(C)C)[C@H]1O	x	x	26.9	x
CC[C@@H](CO)NC(=O)[C@@H]1C=C2c3cccc4c3c(cn4C)C[C@H]2N(C)C1	51.5*[fluorescence artefact?]	27.0	7.0	42.7
CO[C@@H]([CH2][Hg][n]1cnc2c1c(=O)n(C)c(=O)n2C)CN1C(=O)c2ccccc2S1(=O)=O	x	x	63.6*	x
O=c1[nH]c(=O)n(CCc2ccccc2)c(O)c1C=NCc1ccc2c(c1)OCO2	36.0	54.6*[fluorescence artefact?]	8.7	266.9*[fluorescence artefact?]
O=[As](O)(O)c1ccc(NCc2ccccc2)cc1	x	x	10.0	x
Cc1nn(C)c(C)c1/C=C1/CC2C3CC=C4CC(O)CCC4(C)C3CCC2(C)C1=O (stereo not given)	7.0	6.5	-11.0	80.8
CC1(C)CC(=N[N-]C(N)=[SH+])CC(C)(C)N1.CC1(C)CC(=N[N-]C(N)=[SH+])CC(C)(C)N1.[Ni]	x	x	68.3*	x
N=C(N)n1cc(/C=N/N=C(N)N)cn1	x	x	-14.9	x
O=c1[nH]cnc2[nH]cc(CN3CCCCC3)c12	x	x	78.2*	x
